From PubChem BioAssay
An excerpt weighted towards active compounds, which were near 13% of everything screened.
Lassa entry inh: blocks Lassa virus binding to or entry into cells; AID 540256; Lassa virus pseudotype entry inhibition, cell reporter; 300,000 tested, 1.2% active; Potency, µM (series often up to 37.9 µM), for the others: at the top dose activity change, negative = inhibition, hits mostly inhibitors; calls by dose curve; tested in HEK293 cells; note: potency is the fitted concentration of half-maximal effect; % is set by controls: 0 for no effect and ±100 for the full control effect; nearly all actives have a fitted effect of over 50% in size
HCV inhibitor: inhibitors of hepatitis C virus infection. Huh7.5.1 HCVcc-Cre infection, luciferase reporter, 44 h. Potency, µM (titrated, usually from 41.8 µM), without a hit: at the top dose activity change, negative = inhibition, most hits filed as inhibitors. 340,000 tested, 3.4% active; active = well fitted inhibition curve with a large enough effect; inconclusive = small, poorly fitted or top-dose-only effect, or another doubt; inactive = no such curve, though single readings can be large or run the other way; note: potency is the fitted concentration of half-maximal effect; % is set by controls: 0 for no effect and ±100 for the full control effect
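Cells seeded at 1,000/well and cultured 4 h, then compounds added followed by HCVcc-Cre virus (~0.5 moi). After 44 h further culture, luciferase substrate was added, plates held 15 min at room temperature, and luminescence read for 15 sec.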
Cycloheximide cs: counter-screen hit for Shiga toxin inhibitors, cycloheximide. cell reporter, cycloheximide protein synthesis inhibition counterscreen. 300,000 tested, 12% active. max response, %; in the data active = max response mostly above about 13%, no sharp cut-off; inactive = mostly below about 14%; note: read at 38.3 µM for the half of the compounds with a filed dose; 0% is about no effect
Marburg entry inh: inhibitors of Marburg virus binding or cell entry; Marburg virus pseudotyped entry inhibition, cell reporter; AID 540276; Potency, µM (doses to about 37.8 µM), without a hit: at the highest dose activity change, negative = inhibition, actives largely listed as inhibitors; 300,000 tested, 1.8% active; calls by dose curve; tested in HEK293 cells; note: potency is the fitted concentration of half-maximal effect; % is set by controls: 0 for no effect and ±100 for the full control effect
FMDV antiviral: blocks foot and mouth disease virus; FMDV antiviral cell-based qHTS; Potency, µM (series often up to 57.9 µM), without a hit: at the highest dose activity change, negative = inhibition, usual class: inhibitors; 410,000 tested, 1.2% active; AID 1159524; calls by dose curve; tested in HEK293T cells; note: read-out not given here; potency is the fitted concentration of half-maximal effect; % is set by controls: 0 for no effect and ±100 for the full control effect; nearly all actives have a fitted effect of over 45% in size
Shiga inhibitor: inhibitors of Shiga toxin in Vero cells; inhibition, % at 38.7 µM; 290,000 tested, 9.2% active; AID 2315; Vero cells, Shiga toxin protein synthesis inhibition reporter; in the data active = inhibition mostly above about 28%, no sharp cut-off; inactive = mostly below about 43%; note: 0% is about no effect
An asterisk follows results filed as active; [ ] = dose if it differs, or a comment.

For O=C(NCCCc1ccccc1)Nc1cccc(Cl)c1 the results were Lassa entry inh 11.7%, HCV inhibitor -19.3%, Cycloheximide cs 34.7*, Marburg entry inh 17.1%, FMDV antiviral -21.8% and Shiga inhibitor 24.0*.
For CCOc1ccc(NC(=O)N2CCc3ccccc3C2)cc1 the results were HCV inhibitor 0.2%, Cycloheximide cs 47.7*, FMDV antiviral 61.4% and Shiga inhibitor 58.0*.
For CC(=O)c1sc(NC(=O)CCS(=O)(=O)c2ccc(Cl)cc2)nc1C the results were Lassa entry inh inconclusive, HCV inhibitor 1.12µM*, Marburg entry inh inconclusive and FMDV antiviral -12.3%.
For Nc1nc(Cl)cc(=O)n1Cc1ccc(Cl)cc1 the results were HCV inhibitor 29.6% and FMDV antiviral 1.1%.
CC(=O)Oc1ccc(OC(C)=O)c(SCCCCCCl)c1 was read as Lassa entry inh inconclusive, HCV inhibitor 11.2µM*, Cycloheximide cs 18.5, Marburg entry inh inconclusive, FMDV antiviral inconclusive and Shiga inhibitor 57.6.
Screening CCOc1ccc(-c2nonc2NC(=O)c2ccccc2C)cc1 returned Lassa entry inh 2.4%[46.1 µM], Marburg entry inh 1.7%[46.1 µM] and FMDV antiviral -16.5%.
Screening Cc1cccc(-c2oc3ccccc3c2-c2ccc3c(c2)OCO3)c1 returned HCV inhibitor -25.3%, Cycloheximide cs -3.2, FMDV antiviral -26.1% and Shiga inhibitor -3.7.
O=C1N=NC(c2ccccc2)c2ccccc21 (stereo not drawn) was read as Marburg entry inh 1.3%.
COc1ccccc1C(=O)N1CCOc2ccc(CN3CCN(Cc4ccccn4)CC3)cc2C1 was read as FMDV antiviral -7.3%.
For Cn1cccc1C1C=C(c2ccc(C(C)(C)C)cc2)Nc2ncnn21 (stereo not drawn) the results were HCV inhibitor inconclusive and FMDV antiviral -57.6%.
O=C(NNc1ccccc1[N+](=O)[O-])Nc1ccc(F)cc1F was read as Lassa entry inh 0.8%, HCV inhibitor 7.5%, Cycloheximide cs 1.3, Marburg entry inh 3.5%[46.1 µM], FMDV antiviral -1.6% and Shiga inhibitor 33.0.
CCOC(=O)N/N=C/c1ccccc1OCc1ccc(Cl)cc1 was read as Lassa entry inh -8.9%, HCV inhibitor -27.8%, Cycloheximide cs 34.3*, Marburg entry inh inconclusive, FMDV antiviral -11.5% and Shiga inhibitor 50.3*.
For OCCC1CN(CC#Cc2ccccc2)CCN1C1CCCC1 (stereo not drawn) the results were Lassa entry inh -21.7%[46.1 µM], HCV inhibitor -4.3%, Cycloheximide cs 0.5, Marburg entry inh 0.9%[46.1 µM], FMDV antiviral -12.6% and Shiga inhibitor -2.3.
`C/C(CC(=O)Nc1ccc2c(c1)OCCO2)=N\NC(=O)c1ccc([N+](=O)[O-])cc1Cl` gave Lassa entry inh 3.3%, HCV inhibitor -5.5%, Cycloheximide cs 13.9, Marburg entry inh 18.9%[46.1 µM], FMDV antiviral 11.5% and Shiga inhibitor 3.9.
`CC12COC3(C(=O)Nc4ccc([N+](=O)[O-])cc4)CC1CCC32C` (stereo not drawn) gave Lassa entry inh 0.9%, HCV inhibitor 5.0%, Cycloheximide cs 6.7, Marburg entry inh -7.4%, FMDV antiviral -18.5% and Shiga inhibitor 13.6.
Screening COc1ccc(CCN(/C=C2\Sc3ccccc3C2=O)C(C)=O)cc1OC returned Lassa entry inh 10.4%[46.1 µM], HCV inhibitor 9.0%, Cycloheximide cs 41.7*, Marburg entry inh inconclusive, FMDV antiviral 5.7% and Shiga inhibitor 90.9.
`Cc1ccc(NC(=O)CN(C)C(=O)c2ccc3[nH]c4c(c3c2)CC(C)CC4)cc1` (stereo not drawn) gave Lassa entry inh inconclusive, HCV inhibitor inconclusive, Marburg entry inh inconclusive and FMDV antiviral -16.8%.
For O=C(Nc1ccc2c(c1)OCCO2)c1cccs1 the results were Lassa entry inh -20.7%, HCV inhibitor 2.2%, Cycloheximide cs 54.5*, Marburg entry inh inconclusive, FMDV antiviral 33.7% and Shiga inhibitor 47.4*.
Screening COc1ccc(C2C(C(=O)NCCN3CCOCC3)c3ccccc3C(=O)N2C)cc1OC (stereo not drawn) returned Lassa entry inh 10.7%, HCV inhibitor 12.4%, Cycloheximide cs -3.7, Marburg entry inh 16.2%, FMDV antiviral 12.5% and Shiga inhibitor -17.2.
For Cn1cc(C(=O)Nc2ccc3c(c2)CCC3)cn1 the results were Lassa entry inh inconclusive, HCV inhibitor -11.4%, Cycloheximide cs 56.1*, Marburg entry inh inconclusive, FMDV antiviral 33.7% and Shiga inhibitor 74.7*.
For O=C(CSc1nnnn1-c1ccccc1)Nc1ccc(Cl)cn1 the results were Lassa entry inh inconclusive, HCV inhibitor -12.5%, Cycloheximide cs -3.0, Marburg entry inh -23.0%, FMDV antiviral -11.1% and Shiga inhibitor -9.4.
`Cc1ccc(OCC(=O)O/N=C(\N)Cc2cccs2)cc1C` gave Lassa entry inh 8.2%, HCV inhibitor inconclusive, Marburg entry inh 9.2%[46.1 µM] and FMDV antiviral 41.3%.
Screening COc1ccc(/C=C2\SC(=O)N(CCNC(=O)Cn3[nH]c(=O)c4ccccc4c3=O)C2=O)cc1 returned Lassa entry inh 0.3%[46.1 µM], HCV inhibitor -7.9%, Marburg entry inh 15.4%[46.1 µM] and FMDV antiviral inconclusive.
Screening COc1cc(OC)c(NC(=O)c2cc(CN3CCOCC3)on2)cc1Cl returned Lassa entry inh 10.4%[46.1 µM] and FMDV antiviral -12.3%.
N#Cc1ccc(NCCc2ccccn2)c([N+](=O)[O-])c1 was read as HCV inhibitor 1.9%, Cycloheximide cs 8.0, FMDV antiviral 2.2% and Shiga inhibitor -0.7.
Screening O=C(NN1C(=O)NC2(CCCCC2)C1=O)c1cccs1 returned Lassa entry inh 14.5%, HCV inhibitor -9.1%, Marburg entry inh 11.4% and FMDV antiviral 8.3%.
`O=C(C1CCCN(S(=O)(=O)c2ccc(Cl)cc2)C1)N1CCCC1` (stereo not drawn) gave Lassa entry inh 13.3%, HCV inhibitor -7.6%, Cycloheximide cs 1.9, Marburg entry inh 10.1%[46.1 µM], FMDV antiviral -26.6% and Shiga inhibitor 3.1.
Cc1nc(Sc2ccccc2)c(C#N)cc1-c1ccccc1 was read as Lassa entry inh 3.8%, HCV inhibitor -24.6%, Cycloheximide cs 28.3*, Marburg entry inh 15.8%, FMDV antiviral 19.9% and Shiga inhibitor 50.4*.
For COc1ccc(/C(N)=N/OC(=O)c2cccc([N+](=O)[O-])c2)cc1 the results were Lassa entry inh inconclusive, HCV inhibitor 10.1%, Cycloheximide cs 0.8, Marburg entry inh inconclusive, FMDV antiviral 40.6% and Shiga inhibitor 25.9.
For CCOC(=O)c1ccc2[nH]c3c(c2c1)CCCC3O (stereo not drawn) the results were Lassa entry inh -23.1%, HCV inhibitor 10µM*, Cycloheximide cs 23.9*, Marburg entry inh 22.7%[46.1 µM], FMDV antiviral 41.1% and Shiga inhibitor 35.0.
O=C(Nc1ccc(N2CCCC2)cc1)c1cccc(Cl)c1Cl was read as Lassa entry inh 3.8%, HCV inhibitor inconclusive, Cycloheximide cs 24.5*, Marburg entry inh -22.4%, FMDV antiviral 57.5% and Shiga inhibitor 71.0*.
COc1ccc(C(=O)Nc2ccc(Cl)c(S(=O)(=O)N3CCOCC3)c2)cc1 was read as Lassa entry inh inconclusive, HCV inhibitor 8.91µM*, Marburg entry inh inconclusive and FMDV antiviral 25.1µM*.
